These results are taken from PubChem BioAssay (NCI).

Assay in all cases: NCI-60 one-dose screen, 48 h (100 = growth as untreated, 0 = no growth, -100 = all killed)
Assay [1] deals with DU-145 prostate. The settings on record: 10 µM unless noted.
Assay [2] concerns K-562 leukemia. The settings on record: 10 µM unless noted.
Assay [3] relates to MALME-3M melanoma. As to conditions: 10 µM unless noted.
Assay [4] relates to MDA-MB-231 breast. As to conditions: 10 µM unless noted.
The test system of assay [5] is RXF 393 renal. As to conditions: 10 µM unless noted.
In assay [6] the test system is SF-268 CNS. As to conditions: 10 µM unless noted.
For assay [7], the system named is SF-295 CNS. As to conditions: 10 µM unless noted.
The subject of assay [8] is SF-539 CNS. As to conditions: 10 µM unless noted.
Assay [9] concerns UACC-257 melanoma. As to conditions: 10 µM unless noted.
Assay [10] relates to M14 melanoma. As to conditions: 10 µM unless noted.
In assay [11] the test system is HCT-15 colon. The settings on record: 10 µM unless noted.
For assay [12], the system named is HT29 colon. As to conditions: 10 µM unless noted.
The test system of assay [13] is SNB-19 CNS. The settings on record: 10 µM unless noted.
The test system of assay [14] is U251 CNS. As to conditions: 10 µM unless noted.
The subject of assay [15] is PC-3 prostate. As to conditions: 10 µM unless noted.
Assay [16] concerns SK-MEL-5 melanoma. The settings on record: 10 µM unless noted.
The subject of assay [17] is UACC-62 melanoma. The settings on record: 10 µM unless noted.
In assay [18] the test system is LOX IMVI melanoma. The settings on record: 10 µM.
Assay [19] deals with SK-MEL-28 melanoma. As to conditions: 10 µM unless noted.

The structures appear in SMILES notation. This is part of a sample that, as a whole, favours compounds with a hit. Of some 83,000 tested, about 20% had one in any assay.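 The endpoint reported here, percent growth, reads 100 for growth as untreated, 0 for no net growth and -100 for all cells dead.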 Unmarked numbers belong to inactive results. Calls of active or inactive are those of the source. The calls were made as follows: active = growth percent below 10; inactive = the rest.

Regarding `O=c1[nH]c(=O)c2c(-c3cc4ccccc4oc3=O)ccnc2[nH]1`, the growth in [1] was 88%; in [2] it was 106%; in assay [3] it was 64%; in [4], 64.9%; in [5] it was 69.5%; in [6] it was 79.6%. For the same compound, the growth was 3.14% (active) in assay [7]; 70.2% in assay [8]; 103% in assay [9]; 91.4% in [10]; 81.4% in assay [11]; 102% in assay [12]. Further, the growth in assay [13] is 75.5%; in [14] it was 19.5%; in [15], 85.4%; in assay [16] it was 89%; in assay [17] it was 82.7%; in [18], 65.3%. Moreover, the growth in assay [19] was 115%.

Consider `C=C1CCC2C3(C)COC(c4ccccc4)OC3CCC2(C)C1CC(NCc1ccccc1)C1=CCOC1=O` (stereo not given), for which the growth was 98.7% in assay [1]; 58.8% in assay [2]; 92.4% in assay [3]; 71.5% in assay [4]; 78.5% in assay [5]; 82.4% in assay [6]. Moreover, the growth in [7] was 72%; in assay [8] it was 89.2%; in assay [9], 71.7%; in [10], 76%; in assay [11] it was 87.1%; in [12] it was 73.5%. Further, the growth in assay [13] is 73.6%; in [14] it was 77.3%; in assay [15] it was 31.6%; in assay [16], 69.9%; in assay [17] it was 70.1%; in [18], 74.3%. Also, the growth in assay [19] is 94.2%.

Turning to `O=C(Cn1c(/C=C/c2ccccc2)nc2ccccc2c1=O)Nc1ccc(Cl)cc1`, the growth in assay [1] was 71.3%; in assay [2], 85.2%; in assay [3], 59.1%; in assay [4], 4.32% (active); in [5] it was -8.9% (active); in assay [6] it was 75.2%. Moreover, the growth is 59.1% in [7]; 58.7% in assay [8]; 83.6% in assay [9]; 81.7% in [10]; 78% in assay [11]; 75.5% in assay [12]. The growth in assay [13] was 52.8%; in assay [14] it was 20.1%; in assay [15], 72.6%; in [16] it was 103%; in assay [17] it was 90.4%; in [18] it was 25.4%. The growth in [19] was 108%.

In the case of `Cc1ccccc1[C@H]1C(C(=O)c2ccc(Cl)cc2)C2(N[C@@H]1c1ccccc1)C(=O)Nc1ccc(Br)cc12` (stereo not given in full), the growth is 15% in [1]; 1.41% (active) in [2]; 45.1% in assay [3]; -19.8% (active) in assay [4]; -29% (active) in assay [5]; 31% in assay [6]. Also, the growth in [7] is 19.3%; in assay [8], 36.9%; in assay [9], 37.3%; in assay [10], 1.39% (active); in assay [11], 7.15% (active); in assay [12], -58.6% (active). For the same compound, the growth in assay [13] was 38.4%; in assay [14], -3.71% (active); in assay [15], -4.58% (active); in assay [16], 35.3%; in [17], 11.2%; in [18], -95.3% (active). For the same compound, the growth in assay [19] was 41%.

Regarding `Cn1cc(-c2cc(N)n3nc(-c4c[nH]c5ccccc45)cc3n2)c2cccnc21`, the growth in [1] was 38.2%; in [2], 6.08% (active); in assay [3] it was -27.3% (active); in assay [4] it was -9.34% (active); in assay [5], 29.6%; in assay [6], 81.6%. Also, the growth in assay [7] was -4.84% (active); in assay [8] it was -81.5% (active); in [9] it was 92.3%; in [10], -48.1% (active); in assay [11], -10.2% (active); in [12], -38.1% (active). Moreover, the growth in [13] is 59.9%; in [14], 20%; in assay [15], 5.88% (active); in assay [16], 23.1%; in assay [17], -84% (active); in assay [18], -85.8% (active). Further, the growth in [19] was -81.6% (active).

`CC(C)c1sc(NC(=O)c2cc(NC(=O)c3cc(NC(=O)c4nccn4C)cn3C)cn2C)nc1C(=O)NCCCN(C)C`: the growth was 91.7% in [1]; 30.8% in assay [2]; 65% in [3]; 85.5% in [4]; 76.6% in assay [5]; 57.9% in assay [6]. Also, the growth in assay [7] is 100%; in [8] it was 76.9%; in assay [9] it was 82.3%; in [10] it was 94.3%; in [11], 104%; in assay [12], 90.7%. Moreover, the growth in assay [13] is 48.1%; in assay [14], 30.2%; in assay [15], 46%; in assay [16], 73.5%; in assay [17], 66.3%; in assay [18], 29.8%. For the same compound, the growth in assay [19] is 99%.

As to `Brc1ccc(N/N=C/c2c[nH]c3ccc(Br)cc23)nc1`, the growth is 15.6% in assay [1]; -33.1% (active) in assay [2]; -57.4% (active) in [3]; -63.5% (active) in assay [4]; -22.9% (active) in assay [5]; 10.5% in assay [6]. Also, the growth is -78.3% (active) in assay [7]; -41.5% (active) in assay [8]; 7.1% (active) in assay [9]; -71.3% (active) in [10]; -61.8% (active) in assay [11]; -80.1% (active) in assay [12]. Also, the growth is 4.49% (active) in assay [13]; -63.5% (active) in assay [14]; -29.6% (active) in assay [15]; -87% (active) in [16]; -57% (active) in assay [17]; -100% (active) in assay [18]. For the same compound, in assay [19], the growth was -50.7% (active).

For `O=C1/C(=C/C2=Cc3ccccc3OC2)SC(=S)N1c1ccccc1F`, the growth is 108% in assay [1]; 92.4% in assay [2]; 96.2% in assay [3]; 97.2% in [4]; 109% in assay [5]; 122% in [6]. Further, the growth in assay [7] is 96.9%; in [8], 97.6%; in [9] it was 107%; in [10], 93.3%; in [11] it was 107%; in assay [12], 110%. For the same compound, the growth in assay [13] was 98.2%; in assay [14], 102%; in assay [15] it was 95.7%; in [16] it was 105%; in assay [17] it was 88.4%; in [18] it was 101%. The growth in assay [19] was 105%.

In the case of `COc1c(F)ccc(C(=O)Nc2ccc3nc(NC(=O)C4CCCN(S(=O)(=O)c5cccc(C(F)(F)F)c5)C4)sc3c2)c1F` (stereo not given), the growth in assay [1] was 91.1%; in [2], 62.3%; in [3] it was 94.7%; in [4], 85%; in [5] it was -9.56% (active); in assay [6], 65%. Besides, the growth in [7] is 79.8%; in assay [8] it was 70.1%; in assay [9], 89.9%; in [10], 87.5%; in assay [11], 69.1%; in [12], 83.2%. For the same compound, the growth in [13] is 72.6%; in assay [14] it was 69.8%; in [15] it was 50.3%; in [16], 89.3%; in [17], 83.3%; in assay [18], 86.5%. Moreover, the growth in [19] was 98.2%.

For the compound `Cc1ccc([C@H]2C(C(=O)c3ccc(Cl)cc3)C3(N[C@@H]2c2ccccc2)C(=O)Nc2ccccc23)cc1` (stereo not given in full), the growth in assay [1] was 80.2%; in assay [2] it was 11.8%; in [3] it was 20.5%; in [4] it was 27.2%; in assay [5], 19%; in assay [6], 61.1%. In addition, the growth in assay [7] was 42.6%; in assay [8] it was 83.9%; in [9], 26.9%; in [10], 28.7%; in [11] it was 35.6%; in [12], 17.8%. Further, the growth is 41% in [13]; 48.6% in assay [14]; 2.35% (active) in assay [15]; 34.3% in assay [16]; 13.4% in [17]; 25.5% in [18]. The growth in assay [19] was 32.8%.
